High-throughput results as filed in PubChem.
The list is not random: actives were taken first. Their share in the collection is about 19%.
HT1080 IDH1KD tx = qHTS for induction of synthetic lethality in tumor cells producing 2HG: qHTS for the HT-1080-IDH1KD cell line; 2% of 360,000 active; AID 686971, 2013; Potency, µM (highest dose often 46.1 µM), hits mostly cytotoxic; HT-1080 IDH1 knockdown viability, ATP luminescence, 48 h
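Luminescent ATP read-out (CellTiter-Glo, 10 min at room temperature) after 48 h compound exposure at 37 °C gave viability of IDH1-knockdown HT-1080 cells. Activity was normalised to DMSO and cell-free wells, then fitted as concentration-response curves.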
DT40 TDP1 CPT = qHTS for Inhibitors of human tyrosyl-DNA phosphodiesterase 1 (TDP1): qHTS in cells in presence of CPT; AID 686979, 2013; chicken DT40 Tdp1-/-;hTDP1 cells + 20 nM CPT, ATP luminescence, 48 h; 12% of 420,000 active; Potency, µM (highest dose often 46.2 µM), usual class: inhibitors; further: nearly all actives have a fitted effect of over 55% in size
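Cell growth measured by CellTiter-Glo luminescence after a minimum 48 h, 37 C compound exposure with 20 nM CPT in Tdp1-knockout DT40 cells stably expressing hTDP1, seeded 400/well; qHTS titration format.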
HT1080NT lethal = qHTS for induction of synthetic lethality in tumor cells producing 2HG: qHTS for the HT-1080-NT fibrosarcoma cell line; HT-1080-NT fibrosarcoma viability, CellTiter-Glo ATP luminescence, 48 h; Potency, µM (titrated, usually from 46.1 µM), actives largely listed as cytotoxic; 1.6% of 360,000 active; AID 686970, 2013;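 further: NT is the 2HG producing partner of a matched IDH1 knockdown line; nearly all actives have a fitted effect of over 55% in size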
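Fibrosarcoma NT cells, 750 per well in 5% FBS RPMI, were exposed to compound for 48 hours. Viability: CellTiter-Glo luminescence.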
TDP1 cell noCPT = qHTS for Inhibitors of human tyrosyl-DNA phosphodiesterase 1 (TDP1): qHTS in cells in absence of CPT; DT40 Tdp1-/- hTDP1 cells, no CPT, ATP luminescence, 48 h; Potency, µM (highest dose often 46.2 µM), most hits filed as inhibitors; 15% of 420,000 active; AID 686978, 2013; further: nearly all actives have a fitted effect of over 55% in size
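Compound effects on proliferation are scored in DT40 Tdp1-/-;hTDP1 cells in the absence of CPT. ATP levels (CellTiter-Glo luminescence) are recorded after a ≥48 hr, 37 °C incubation.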
IL1B secr inh = qHTS for Inhibitors of Inflammasome Signaling: IL-1-beta AlphaLISA Primary Screen. THP-1 LPS/ATP IL-1B secretion, AlphaLISA, 16 h; active compounds read low. 4.7% of 360,000 active. AID 743279, 2014. activity change, % at 57.5 µM; in the data active means activity change below about -50%; inconclusive means mostly about -30% to -49%
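Secreted IL-1B measured by AlphaLISA bead assay after 16 h compound exposure of THP-1 cells; compounds (final up to 57.5 uM) added 1 h before LPS (250 ng/mL) and ATP (1.25 mM) stimulation; lower signal means less secretion.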
Numbers stand for hits; – = inactive; ? = inconclusive; · = no result given; [ ] = remark or other dose. Unless noted, the call rests on the fitted dose curve; in most records, active means well fitted curve in the direction sought with a large enough effect; inconclusive means small, poorly fitted or top-dose-only effect, or another doubt; inactive means no such curve, though single readings can be large; an effect the other way counts as inactive or inconclusive.

SMILES	HT1080 IDH1KD tx	DT40 TDP1 CPT	HT1080NT lethal	TDP1 cell noCPT	IL1B secr inh
C/C(=N/NC(=O)c1cc(-c2cccc([N+](=O)[O-])c2)n[nH]1)c1cccc(O)c1	–	–	–	?	–
c1cncc(-c2ccnc3ncnn23)c1	–	–	–	–	–
Cc1cccc2c(N=Nc3ccc(S(=O)(=O)Nc4ccc(Cl)cc4)cc3[N+](=O)[O-])c(O)[nH]c12	–	–	–	–	–
COc1cccc(NC(=O)Nc2nnc(-c3ccccc3SCc3ccccc3)s2)c1	?	?	?	?	–
O=C(CNc1ccc(F)cc1)N/N=C/c1c(O)ccc2ccccc12	10.3µM	10.3µM	?	9.2µM	–
CCOC(=O)CSc1nc2sc3c(c2c(=O)n1-c1ccc(OCC)cc1)CCN(C)C3	–	?	–	23.1µM	–
O=C(NC(=S)NN1CCCCC1c1cccnc1)c1ccc(Br)cc1 (stereo unspecified)	–	–	–	–	-54.5
O=C(NCc1ccccc1)c1cc(C2CCCN(C(=O)C3CCCCC3)C2)on1 (stereo unspecified)	–	23µM	–	?	–
O=C(Nc1ccc2c(c1)CCC2)c1cnccn1	–	–	–	–	–
O=C(NC1CCCC1)C(c1ccccc1)n1c(Cc2cc(F)cc(F)c2)nc2ccccc21 (stereo unspecified)	?	18.4µM	?	?	–
O=C(Nc1ccc(F)cc1)Nc1cccnc1	–	?	–	–	–
COc1c(-c2ccc([N+](=O)[O-])cc2[N+](=O)[O-])c(=O)n(C)c(=O)n1C	–	–	–	–	–
Fc1ccc(-[n+]2nc(Nc3ccccc3)sc2-c2c(Cl)cccc2Cl)cc1	–	18.4µM	?	?	-93.6
Cc1cc(S(=O)(=O)N2CCN=C2c2ccccc2)c(Cl)cc1Cl	–	?	–	?	–
O=C(Nc1cccnc1)c1ccc2ccccc2c1O	–	–	–	13µM	–
COc1cc(C)c(C)cc1S(=O)(=O)Nc1cccc(-c2ccc(N3CCOCC3)nn2)c1	·	?	·	16µM	·
COc1ccc(-c2nc(CSc3nnc(C)n4c3cc3sccc34)c(C)o2)cc1	·	–	·	–	·
C=CCSc1nc(-c2ccccc2)c(C#N)c(=O)[nH]1	–	–	–	–	–
COc1ccccc1-c1cc(C(F)(F)F)nc(S(=O)(=O)CCCC(=O)N2CCCCC2C)n1 (stereo unspecified)	23µM	4.1µM	?	4.1µM	-97
CC1CCN(C(=O)CSc2nc(C(C)C)nc3c2c(=O)n(C)c(=O)n3C)CC1	–	16µM	–	18µM	–
CN1/C(=C\C=C2/SC(=S)N(CC(=O)O)C2=O)C(C)(C)c2ccccc21	?	–	?	?	–
CCOC(=O)N1CCN(S(=O)(=O)N2CCCC(C(=O)NCCc3ccc(OCC)c(OCC)c3)C2)CC1 (stereo unspecified)	–	–	–	–	–
c1ccc2c(NCCc3c[nH]c4ccccc34)c3ccccc3nc2c1	?	2.6µM	?	2.9µM	-57
Cc1ccc(-n2cnc3c(=O)[nH]cnc32)cc1[N+](=O)[O-]	–	–	–	–	–
COc1ccc(CN(C)CC(=O)Nc2cccc(S(=O)(=O)N(C)c3ccccc3)c2)c(OC)c1	–	?	–	?	–
O=c1[nH]cnc2c1ncn2[C@@H]1O[C@H](CO)[C@@H](O)[C@H]1O	–	–	?	–	–
COc1ccccc1N(C)S(=O)(=O)c1ccc(C(=O)Nc2cc(OC)c(OC)c(OC)c2)cc1	–	16µM	–	12µM	–
CN(C)c1nc(C(N)=O)nc(N2CCOCC2)n1	–	–	–	–	–
